The source made the active and inactive calls.
Assays:
[1] = system: Human papillomavirus type 1a protein E7 (residues 44-93); assay: small molecules binding HPV E7 44-93 – biochemical, small-molecule microarray, residues 44-93, 635 nm fluorescence, primary screen (AID 1108); settings: fluorescence 635 nm, higher = more signal;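 also: E7 fragment applied at 1 µg/mL in TBST for 1 h at 4 C; score combines spot fluorescence with its signal to noise ratio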
[2] = hepatitis C replication reporter changes, two-sided – Huh7 cells, luciferase reporter, HCV replication inhibitor project, primary screen (AID 1109); settings: Huh7 HCV replicon luciferase reporter, 48 h; higher = more signal;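 also: huh7 hepatoma cells harbouring a luciferase neomycin HCV replicon reporter; luciferase luminescence as measure of HCV replicon replication; test concentration not given here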
[3] = target: Left-right determination factor 2 (Homo sapiens) (UniProt O00292); assay: small molecules binding LEFTY2 protein – biochemical, small-molecule microarray, 635 nm fluorescence scan, primary screen (AID 1110); settings: higher = more signal
[4] = target: Calmodulin-1 (Homo sapiens) (UniProt P0DP23); assay: small molecules binding calmodulin-1 with EGTA – biochemical, small-molecule microarray, Cy5-labelled CALM1, profiling panel (AID 1111); settings: Cy5-CALM1 binding fluorescence, higher = more signal;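 also: labelled calmodulin applied in Tris saline Tween buffer holding calcium plus EGTA and DTT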
[5] = target: Calmodulin-1 (Homo sapiens) (UniProt P0DP23); assay: small molecules binding Ca-loaded calmodulin-1 – biochemical, small-molecule microarray, Cy5-labelled CALM1, plus calcium, artefact control for SMM control-protein annotation, profiling panel (AID 1112); settings: Cy5-CALM1 binding fluorescence, higher = more signal;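 also: score merges spot fluorescence with signal to noise from triplicate slides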
[6] = probe aWnt5a binding to arrayed compounds – biochemical, biotinylated probe, 635/667 nm fluorescence, primary screen (AID 1113); settings: small-molecule microarray, higher = more signal;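 also: score merges 667 nm fluorescence intensity with signal-to-noise per printed feature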
[7] = probe aShh binding to arrayed compounds – biochemical, biotinylated probe, 635/667 nm fluorescence, primary screen (AID 1114); settings: small-molecule microarray, higher = more signal;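 also: probe is biotin-labelled aShh protein from a stem cell growth factor screen; measures binding of labelled protein to compounds printed on the slide; score merges feature fluorescence at 667 nm with signal-to-noise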
[8] = probe aNog binding to arrayed compounds – biochemical, biotinylated probe, 635/667 nm fluorescence, primary screen (AID 1115); settings: small-molecule microarray, higher = more signal;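 also: probe is biotinylated aNog protein used at 0.15 µg/mL for 1 h at 4 C; z-score combines 667 nm fluorescence of each spot with its signal to noise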
[9] = target: Torsin-1A-interacting protein 1 (Homo sapiens) (UniProt Q5JTV8); assay: compound microarray binding of lysate hLAP1 – cell lysate, small-molecule microarray, COS7 lysate, 635/667 nm fluorescence, primary screen (AID 1116); settings: 635 nm fluorescence, higher = more signal
[10] = target: Alpha-bungarotoxin (Bungarus multicinctus) (UniProt P60615); assay: compounds binding labelled alpha-BTX control protein – biochemical, small-molecule microarray, Alexa647 label, 635/667 nm fluorescence, artefact control for SMM control protein annotation, profiling panel (AID 1117); settings: alpha-BTX-A647 binding fluorescence, higher = more signal
Albumin (Bos taurus) = Albumin (Bos taurus) (UniProt P02769); assay: compounds binding labelled BSA control protein – biochemical, small-molecule microarray, Alexa647 label, 635/667 nm fluorescence, artefact control for SMM control protein annotation, profiling panel (AID 1118); settings: BSA-A647 binding, fluorescence 635 nm, higher = more signal;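 also: score merges 667 nm emission intensity and signal-to-noise per printed compound spot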
[11] = probe aXIP binding to arrayed compounds – biochemical, NeuroSMM set, 635/667 nm fluorescence, primary screen (AID 1119); settings: small-molecule microarray, higher = more signal, called active from +8 up or from −8 down;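 also: probe is the protein aXip251-270 applied at 1 µg/mL to compound-printed slides; binding of probe to printed compounds measured as 667 nm fluorescence plus signal to noise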
[12] = probe aNOTCH3 binding on compound microarray – biochemical, small-molecule microarray, 635/667 nm fluorescence, primary screen (AID 1120); settings: higher = more signal;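 also: probe is a biotin-tagged antibody raised against NOTCH3 rather than NOTCH3 protein; score merges spot fluorescence near 667 nm with spot signal to noise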
[13] = probe aNOTCH2 binding on compound microarray – biochemical, small-molecule microarray, 635/667 nm fluorescence, primary screen (AID 1121); settings: higher = more signal;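 also: score merges feature fluorescence read at 667 nm with its signal to noise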
[14] = target: Carbonic anhydrase 2 (Homo sapiens) (UniProt P00918); assay: compounds binding carbonic anhydrase 2 – biochemical, small-molecule microarray, Alexa647-labelled CAII, profiling panel (AID 1122); settings: CAII-A647 binding fluorescence, higher = more signal
[15] = COS7 lysate on small-molecule microarray, probe aHis, 635 nm (AID 1123); settings: COS7 cell lysate, fluorescence, higher = more signal;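 also: z-score combines 667nm fluorescence intensity with signal-to-noise per printed compound spot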
[16] = probe aLAP1 signal on lysate-treated microarray – cell lysate, small-molecule microarray, COS7 lysate, primary screen (AID 1124); settings: probe aLAP1, fluorescence, higher = more signal;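 also: lysate comes from COS7 cells expressing LAP1 and is applied at 0.3 µg/mL; score merges spot fluorescence near 667 nm with signal-to-noise over triplicate slides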
Sam68 (KHDRBS1) = assay: compounds binding KHDRBS1 protein – biochemical, small-molecule microarray, 635 nm fluorescence, primary screen (AID 1125); settings: higher = more signal;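 also: score merges 667 nm channel intensity with signal to noise over triplicate slides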
[17] = system: Chordin-like protein 2 (CHRDL2); assay: compounds binding chordin-like 2 – biochemical, small-molecule microarray, 635 nm fluorescence, primary screen (AID 1126); settings: fluorescence 635 nm, higher = more signal;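 also: printed compound slides probed with Chrdl2 protein at 4 µg/mL for 1 h at 4 C; score merges 667 nm emission intensity with signal to noise over three replicate slides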
[18] = target: Concanavalin-A (Canavalia ensiformis) (UniProt P02866); assay: compounds binding concanavalin A lectin – biochemical, small-molecule microarray, Alexa647 label, 635 nm, artefact control for SMM control protein annotation, primary screen (AID 1127); settings: ConA-A647 binding fluorescence, higher = more signal;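 also: z combines 667 nm emission intensity with signal-to-noise across three replicate slides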
Concanavalin-A (Canavalia ensiformis), sequence (P02866 whole entry, looked up): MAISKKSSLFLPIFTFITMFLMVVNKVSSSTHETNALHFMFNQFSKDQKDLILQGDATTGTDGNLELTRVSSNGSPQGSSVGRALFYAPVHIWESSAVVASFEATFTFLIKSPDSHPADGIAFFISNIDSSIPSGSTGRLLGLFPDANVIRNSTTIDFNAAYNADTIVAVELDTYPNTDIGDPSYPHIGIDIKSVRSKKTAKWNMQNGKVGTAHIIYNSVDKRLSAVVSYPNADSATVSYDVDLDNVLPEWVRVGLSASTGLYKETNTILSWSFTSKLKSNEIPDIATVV

Albumin (Bos taurus), sequence (P02769 whole entry, looked up): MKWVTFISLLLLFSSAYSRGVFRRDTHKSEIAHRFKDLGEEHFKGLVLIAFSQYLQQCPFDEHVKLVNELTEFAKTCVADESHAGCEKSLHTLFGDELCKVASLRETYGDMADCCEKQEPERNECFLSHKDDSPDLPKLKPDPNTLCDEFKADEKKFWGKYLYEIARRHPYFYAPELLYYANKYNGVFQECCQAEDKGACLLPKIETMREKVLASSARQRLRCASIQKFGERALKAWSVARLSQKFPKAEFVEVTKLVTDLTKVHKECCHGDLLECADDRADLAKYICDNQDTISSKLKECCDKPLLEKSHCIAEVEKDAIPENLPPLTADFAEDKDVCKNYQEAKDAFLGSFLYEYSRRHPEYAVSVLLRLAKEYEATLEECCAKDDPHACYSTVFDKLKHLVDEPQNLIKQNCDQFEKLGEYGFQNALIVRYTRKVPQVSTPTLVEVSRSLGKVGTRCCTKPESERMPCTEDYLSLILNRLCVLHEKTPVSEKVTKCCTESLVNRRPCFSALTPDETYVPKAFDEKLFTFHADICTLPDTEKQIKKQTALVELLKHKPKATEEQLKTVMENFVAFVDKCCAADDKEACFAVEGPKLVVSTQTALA
Left-right determination factor 2 (Homo sapiens), sequence (O00292 whole entry, looked up): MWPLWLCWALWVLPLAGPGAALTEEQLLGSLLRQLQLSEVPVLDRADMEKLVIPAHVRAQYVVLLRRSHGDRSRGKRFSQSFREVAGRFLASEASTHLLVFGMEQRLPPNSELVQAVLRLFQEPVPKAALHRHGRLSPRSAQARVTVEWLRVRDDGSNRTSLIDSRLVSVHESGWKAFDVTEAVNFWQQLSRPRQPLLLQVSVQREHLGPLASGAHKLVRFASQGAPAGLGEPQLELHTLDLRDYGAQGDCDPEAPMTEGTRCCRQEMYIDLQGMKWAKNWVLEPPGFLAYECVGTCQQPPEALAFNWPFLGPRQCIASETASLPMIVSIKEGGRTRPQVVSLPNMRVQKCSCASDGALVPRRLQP
Alpha-bungarotoxin (Bungarus multicinctus), sequence (P60615 whole entry, looked up): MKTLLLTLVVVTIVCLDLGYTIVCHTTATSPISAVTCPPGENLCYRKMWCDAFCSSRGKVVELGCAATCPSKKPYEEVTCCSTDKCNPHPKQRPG
Torsin-1A-interacting protein 1 (Homo sapiens), sequence (Q5JTV8 whole entry, looked up): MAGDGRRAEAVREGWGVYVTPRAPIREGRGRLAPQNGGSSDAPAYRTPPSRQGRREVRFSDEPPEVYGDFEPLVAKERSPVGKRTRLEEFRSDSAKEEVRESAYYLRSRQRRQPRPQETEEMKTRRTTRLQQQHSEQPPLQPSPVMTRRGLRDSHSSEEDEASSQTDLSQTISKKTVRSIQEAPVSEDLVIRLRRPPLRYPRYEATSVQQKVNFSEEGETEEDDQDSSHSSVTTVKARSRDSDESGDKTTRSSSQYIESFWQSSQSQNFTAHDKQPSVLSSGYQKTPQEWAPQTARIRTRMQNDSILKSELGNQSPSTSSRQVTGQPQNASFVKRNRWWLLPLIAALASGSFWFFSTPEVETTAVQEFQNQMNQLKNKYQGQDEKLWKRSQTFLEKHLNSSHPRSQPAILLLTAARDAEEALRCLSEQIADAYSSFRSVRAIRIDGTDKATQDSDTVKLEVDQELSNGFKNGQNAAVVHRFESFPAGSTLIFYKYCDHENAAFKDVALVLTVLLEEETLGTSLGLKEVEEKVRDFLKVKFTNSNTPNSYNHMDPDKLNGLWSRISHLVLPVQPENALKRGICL

CCOC(=O)[C@H](Cc1ccccc1)NC(=O)CCC1CC(OC(=O)NCc2cccc3ccccc23)CC2(CCCC(COC(=O)NCC3CCCCC3)O2)O1 (stereo not given in full)
composite z-score [1]: 1.33
z-score [2]: -1.48
composite z-score [3]: 0.643
composite z-score [4]: 0.297
composite z-score [5]: -0.525
composite z-score [6]: -0.0445
composite z-score [7]: 0.0596
composite z-score [8]: -0.142
composite z-score [9]: 0.128
composite z-score [10]: 0.746
composite z-score (Albumin (Bos taurus)): -0.112
composite Z-score [11]: 0.878 (inactive)
composite z-score [12]: 0.0713
composite z-score [13]: -0.123
composite z-score [14]: 0.0394
composite z-score [15]: 0.745
composite z-score [16]: 0.395
composite z-score (Sam68 (KHDRBS1)): 1.18
composite z-score [17]: 0.54
composite z-score [18]: 0.702

C#CCCCON=C1C[C@@H](O)[C@@H](O)[C@@H]2[C@@H]3C(=O)N(C[C@@H]4CCCO4)C(=O)[C@@H]3CC[C@H]12
composite z-score [1]: 0.592
z-score [2]: 0.403
composite z-score [3]: 0.397
composite z-score [4]: 0.256
composite z-score [5]: -0.0973
composite z-score [6]: -0.096
composite z-score [7]: -0.2
composite z-score [8]: -0.462
composite z-score [9]: 0.742
composite z-score [10]: 0.355
composite z-score (Albumin (Bos taurus)): 0.541
composite Z-score [11]: 1.11 (inactive)
composite z-score [12]: -0.0662
composite z-score [13]: -0.115
composite z-score [14]: 0.239
composite z-score [15]: 0.335
composite z-score [16]: 0.142
composite z-score (Sam68 (KHDRBS1)): 0.63
composite z-score [17]: 0.249
composite z-score [18]: 0.732

Cc1cc2c(nc1C)CCCCN2CC(O)CN1CCCc2nc(-c3ccc(Br)cc3)ccc21 (stereo not given)
composite z-score [1]: 0.599
z-score [2]: -0.116
composite z-score [3]: 0.615
composite z-score [4]: 0.114
composite z-score [5]: -0.823
composite z-score [6]: 0.093
composite z-score [7]: 0.304
composite z-score [8]: 0.17
composite z-score [9]: 0.404
composite z-score [10]: 0.888
composite z-score (Albumin (Bos taurus)): 0.466
composite Z-score [11]: -0.211 (inactive)
composite z-score [12]: 0.298
composite z-score [13]: 0.0067
composite z-score [14]: 0.493
composite z-score [15]: 0.417
composite z-score [16]: 0.293
composite z-score (Sam68 (KHDRBS1)): 0.754
composite z-score [17]: 0.613
composite z-score [18]: 0.783

C=CC[C@@H]1C=C[C@H](ON=C(C)CCN2CCCc3nc(C)c(C)cc32)[C@@H](CO)O1
composite z-score [1]: 0.298
z-score [2]: -0.839
composite z-score [3]: 1.14
composite z-score [4]: -0.0351
composite z-score [5]: -1.43
composite z-score [6]: 0.264
composite z-score [7]: 0.586
composite z-score [8]: 0.525
composite z-score [9]: 1.83
composite z-score [10]: 0.366
composite z-score (Albumin (Bos taurus)): -0.858
composite Z-score [11]: 2.94 (inactive)
composite z-score [12]: 0.712
composite z-score [13]: 0.276
composite z-score [14]: -0.1
composite z-score [15]: 0.735
composite z-score [16]: 0.629
composite z-score (Sam68 (KHDRBS1)): 1.32
composite z-score [17]: 1.3
composite z-score [18]: -0.12

CC(=O)OC[C@H]1O[C@@H](ON=C(C)CCC(=O)OC[C@H]2O[C@H](C#Cc3ccccc3)C=C[C@@H]2Oc2ccc(C)cc2)[C@H](OC(C)=O)[C@@H](OC(C)=O)[C@@H]1OC(C)=O
composite z-score [1]: 1.18
z-score [2]: -1.2
composite z-score [3]: 0.713
composite z-score [4]: 0.49
composite z-score [5]: -0.304
composite z-score [6]: -0.0735
composite z-score [7]: -0.0769
composite z-score [8]: -0.156
composite z-score [9]: 0.415
composite z-score [10]: -0.0285
composite z-score (Albumin (Bos taurus)): 0.635
composite Z-score [11]: -0.0164 (inactive)
composite z-score [12]: 0.0493
composite z-score [13]: -0.0714
composite z-score [14]: 0.273
composite z-score [15]: 0.989
composite z-score [16]: 0.0582
composite z-score (Sam68 (KHDRBS1)): 1.3
composite z-score [17]: 0.549
composite z-score [18]: 0.943

COC(=O)CC=C[C@@H](C)[C@@H](C=NOC(C)CN1CCCc2nc(C)c(C)cc21)NS(=O)(=O)c1ccc(C)cc1 (stereo not given in full)
composite z-score [1]: 1.09
z-score [2]: -1.05
composite z-score [3]: 0.817
composite z-score [4]: -0.481
composite z-score [5]: -0.56
composite z-score [6]: -0.0758
composite z-score [7]: 0.213
composite z-score [8]: -0.0172
composite z-score [9]: 0.232
composite z-score [10]: -0.0193
composite z-score (Albumin (Bos taurus)): -0.515
composite Z-score [11]: 0.964 (inactive)
composite z-score [12]: 0.033
composite z-score [13]: 0.0098
composite z-score [14]: -0.19
composite z-score [15]: 0.726
composite z-score [16]: 0.416
composite z-score (Sam68 (KHDRBS1)): 1.14
composite z-score [17]: 0.641
composite z-score [18]: 0.0308

Source: PubChem BioAssay
